# Columns and labels:
# Assay in all cases: DAPPL (digital affinity profiling via proximity ligation, sequencing); 10 mM Tris-HCl pH 7.5, 50 mM NaCl, 1 mM DTT, 4% glycerol, room temperature, 30 min; GST-TFs on glutathione beads, 16-mer random dsDNA library, 0.1% formaldehyde crosslink after washing; high values mean tight binding
# FEV = biological target: T1, FEV (Homo sapiens, UniProt Q99581 1-238); settings: protein: recombinant; tags: N-terminal GST; dsDNA, one strand shown
# T1 sequence: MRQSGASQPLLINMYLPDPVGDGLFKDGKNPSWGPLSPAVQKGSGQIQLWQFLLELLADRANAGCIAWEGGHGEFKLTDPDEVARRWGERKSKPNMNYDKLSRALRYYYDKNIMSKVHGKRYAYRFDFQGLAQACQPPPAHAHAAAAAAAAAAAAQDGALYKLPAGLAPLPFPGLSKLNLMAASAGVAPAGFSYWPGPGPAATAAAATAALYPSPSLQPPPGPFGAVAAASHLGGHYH
# In short: (§1)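 Human transcription factors were made in yeast as GST fusions, captured on glutathione beads and barcoded with DNA. With a tag-only sample included, the pool was incubated with 200 nmole of a random double-stranded 16-mer DNA library in Tris/NaCl/DTT/glycerol buffer at room temperature for 30 min, then crosslinked with 0.1% formaldehyde after washing, ligated by proximity, amplified and sequenced. For binding signal, each hexamer's read frequency for a factor is divided by its frequency for the tag-only sample.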
# ETV5 = ETV5 (Homo sapiens, UniProt P41161 1-510); settings: protein: recombinant; tags: N-terminal GST; dsDNA, one strand shown
# In short: as §1
# HSF1 = HSF1 (Homo sapiens, UniProt Q00613 1-529); settings: protein: recombinant; tags: N-terminal GST; chain copies: 3; dsDNA, one strand shown
# In short: as §1
# SPIC = biological target: T2, SPIC (Homo sapiens, UniProt Q8N5J4 1-248); settings: protein: recombinant; tags: N-terminal GST; dsDNA, one strand shown
# T2 sequence: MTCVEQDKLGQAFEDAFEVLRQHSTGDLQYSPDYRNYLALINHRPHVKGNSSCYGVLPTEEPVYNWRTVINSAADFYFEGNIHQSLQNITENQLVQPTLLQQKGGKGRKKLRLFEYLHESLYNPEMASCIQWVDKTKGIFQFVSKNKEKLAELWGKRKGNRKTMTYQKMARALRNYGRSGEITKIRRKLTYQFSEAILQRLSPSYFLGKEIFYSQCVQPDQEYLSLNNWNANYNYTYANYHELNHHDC
# In short: as §1
# ELF4 = ELF4 (Homo sapiens, UniProt Q99607 1-663); settings: protein: recombinant; tags: N-terminal GST; dsDNA, one strand shown
# In short: as §1
# ELK4 = biological target: T3, ELK4 (Homo sapiens, UniProt P28324-2 1-405); settings: protein: recombinant; tags: N-terminal GST; dsDNA, one strand shown
# T3 sequence: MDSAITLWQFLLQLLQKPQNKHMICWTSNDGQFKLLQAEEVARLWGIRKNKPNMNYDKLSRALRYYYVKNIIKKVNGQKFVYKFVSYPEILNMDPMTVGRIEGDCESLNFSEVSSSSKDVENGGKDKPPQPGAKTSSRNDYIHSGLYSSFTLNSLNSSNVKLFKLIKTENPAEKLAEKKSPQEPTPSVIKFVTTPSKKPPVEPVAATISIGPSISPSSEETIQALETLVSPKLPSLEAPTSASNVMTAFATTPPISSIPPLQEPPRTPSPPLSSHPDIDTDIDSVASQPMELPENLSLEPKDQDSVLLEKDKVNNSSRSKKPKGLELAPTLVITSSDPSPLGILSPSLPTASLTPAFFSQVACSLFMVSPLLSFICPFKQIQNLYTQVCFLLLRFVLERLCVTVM
# In short: as §1
# ETV2 = biological target: T4, ETV2 (Homo sapiens, UniProt O00321 1-342); settings: protein: recombinant; tags: N-terminal GST; dsDNA, one strand shown
# T4 sequence: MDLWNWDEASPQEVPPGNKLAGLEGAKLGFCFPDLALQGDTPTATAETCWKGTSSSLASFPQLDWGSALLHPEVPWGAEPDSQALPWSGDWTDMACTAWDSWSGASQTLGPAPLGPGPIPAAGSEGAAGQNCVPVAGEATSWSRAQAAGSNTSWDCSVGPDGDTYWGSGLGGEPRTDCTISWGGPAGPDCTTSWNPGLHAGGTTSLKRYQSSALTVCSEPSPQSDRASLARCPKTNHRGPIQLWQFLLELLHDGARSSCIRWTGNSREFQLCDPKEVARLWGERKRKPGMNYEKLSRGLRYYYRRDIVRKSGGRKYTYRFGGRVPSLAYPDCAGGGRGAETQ
# In short: as §1
# ELF3 = biological target: T5, ELF3 (Homo sapiens, UniProt P78545 1-371); settings: protein: recombinant; tags: N-terminal GST; dsDNA, one strand shown
# T5 sequence: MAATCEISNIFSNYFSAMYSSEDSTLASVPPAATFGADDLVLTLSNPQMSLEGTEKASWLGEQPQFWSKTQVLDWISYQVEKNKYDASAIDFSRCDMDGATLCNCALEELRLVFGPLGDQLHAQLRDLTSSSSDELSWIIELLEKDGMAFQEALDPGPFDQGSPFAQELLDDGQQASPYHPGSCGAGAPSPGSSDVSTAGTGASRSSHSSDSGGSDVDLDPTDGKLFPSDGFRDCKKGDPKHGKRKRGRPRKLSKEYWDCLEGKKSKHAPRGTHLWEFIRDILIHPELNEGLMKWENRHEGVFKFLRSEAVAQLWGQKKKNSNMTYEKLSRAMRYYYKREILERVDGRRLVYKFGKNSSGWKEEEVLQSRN
# In short: as §1
# CRX = CRX (Homo sapiens, UniProt O43186 1-299); settings: protein: recombinant; tags: N-terminal GST; dsDNA, one strand shown
# In short: as §1
# ETV1 = ETV1 (Homo sapiens, UniProt P50549 1-477); settings: protein: recombinant; tags: N-terminal GST; dsDNA, one strand shown
# In short: as §1
# ERF = biological target: T6, ERF (Homo sapiens, UniProt P50548 1-548); settings: protein: recombinant; tags: N-terminal GST; dsDNA, one strand shown
# T6 sequence: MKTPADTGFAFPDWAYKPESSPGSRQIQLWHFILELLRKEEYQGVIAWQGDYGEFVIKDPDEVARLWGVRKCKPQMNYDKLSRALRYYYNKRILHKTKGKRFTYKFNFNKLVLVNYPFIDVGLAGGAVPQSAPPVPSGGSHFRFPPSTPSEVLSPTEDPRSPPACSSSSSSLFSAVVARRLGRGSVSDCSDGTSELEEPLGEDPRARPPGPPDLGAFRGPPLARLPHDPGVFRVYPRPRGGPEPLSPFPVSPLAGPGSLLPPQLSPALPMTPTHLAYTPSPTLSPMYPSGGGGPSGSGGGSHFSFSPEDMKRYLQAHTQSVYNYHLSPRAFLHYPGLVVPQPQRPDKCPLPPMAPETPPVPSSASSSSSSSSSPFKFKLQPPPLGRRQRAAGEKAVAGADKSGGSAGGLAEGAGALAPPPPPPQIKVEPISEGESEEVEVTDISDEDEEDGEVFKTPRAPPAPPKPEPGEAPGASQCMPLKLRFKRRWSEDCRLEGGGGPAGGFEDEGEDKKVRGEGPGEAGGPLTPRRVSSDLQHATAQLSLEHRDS
# In short: as §1
# ETV3L = biological target: T7, ETV3L (Homo sapiens, UniProt Q6ZN32 1-361); settings: protein: recombinant; tags: N-terminal GST; dsDNA, one strand shown
# T7 sequence: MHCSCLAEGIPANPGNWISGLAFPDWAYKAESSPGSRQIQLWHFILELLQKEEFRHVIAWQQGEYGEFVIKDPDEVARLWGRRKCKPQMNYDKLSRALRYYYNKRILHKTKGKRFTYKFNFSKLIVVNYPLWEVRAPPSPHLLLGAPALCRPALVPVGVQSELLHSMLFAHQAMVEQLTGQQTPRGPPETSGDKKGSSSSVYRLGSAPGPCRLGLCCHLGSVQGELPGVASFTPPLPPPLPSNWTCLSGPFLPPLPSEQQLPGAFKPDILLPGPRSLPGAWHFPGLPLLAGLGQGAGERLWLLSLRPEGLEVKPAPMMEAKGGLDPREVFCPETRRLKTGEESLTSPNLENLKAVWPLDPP
# In short: as §1
# ETS2 = biological target: T8, ETS2 (Homo sapiens, UniProt P15036 1-469); settings: protein: recombinant; tags: N-terminal GST; dsDNA, one strand shown
# T8 sequence: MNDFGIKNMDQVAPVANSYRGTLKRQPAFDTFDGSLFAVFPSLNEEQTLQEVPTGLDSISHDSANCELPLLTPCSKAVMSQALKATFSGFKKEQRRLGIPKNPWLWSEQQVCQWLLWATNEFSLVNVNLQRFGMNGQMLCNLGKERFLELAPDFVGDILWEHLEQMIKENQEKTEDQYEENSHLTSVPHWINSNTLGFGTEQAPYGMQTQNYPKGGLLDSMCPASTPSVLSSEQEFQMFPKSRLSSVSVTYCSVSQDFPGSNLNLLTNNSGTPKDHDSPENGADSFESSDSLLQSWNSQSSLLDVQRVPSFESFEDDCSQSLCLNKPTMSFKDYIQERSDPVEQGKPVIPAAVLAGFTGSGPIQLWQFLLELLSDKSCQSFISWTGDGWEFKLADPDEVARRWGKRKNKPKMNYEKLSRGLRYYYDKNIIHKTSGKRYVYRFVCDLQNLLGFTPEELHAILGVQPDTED
# In short: as §1
# SPDEF = biological target: T9, SPDEF (Homo sapiens, UniProt O95238 1-335); settings: protein: recombinant; tags: N-terminal GST; dsDNA, one strand shown
# T9 sequence: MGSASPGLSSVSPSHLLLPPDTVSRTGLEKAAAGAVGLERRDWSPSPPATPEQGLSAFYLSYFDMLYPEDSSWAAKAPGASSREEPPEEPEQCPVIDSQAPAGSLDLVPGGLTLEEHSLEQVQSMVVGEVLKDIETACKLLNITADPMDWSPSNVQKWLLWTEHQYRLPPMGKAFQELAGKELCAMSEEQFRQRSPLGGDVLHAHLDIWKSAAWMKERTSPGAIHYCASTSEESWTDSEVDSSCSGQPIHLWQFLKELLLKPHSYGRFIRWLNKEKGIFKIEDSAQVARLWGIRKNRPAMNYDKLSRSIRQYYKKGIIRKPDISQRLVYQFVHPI
# In short: as §1
# ETV7 = biological target: T10, ETV7 (Homo sapiens, UniProt Q9Y603 1-341); settings: protein: recombinant; tags: N-terminal GST; dsDNA, one strand shown
# T10 sequence: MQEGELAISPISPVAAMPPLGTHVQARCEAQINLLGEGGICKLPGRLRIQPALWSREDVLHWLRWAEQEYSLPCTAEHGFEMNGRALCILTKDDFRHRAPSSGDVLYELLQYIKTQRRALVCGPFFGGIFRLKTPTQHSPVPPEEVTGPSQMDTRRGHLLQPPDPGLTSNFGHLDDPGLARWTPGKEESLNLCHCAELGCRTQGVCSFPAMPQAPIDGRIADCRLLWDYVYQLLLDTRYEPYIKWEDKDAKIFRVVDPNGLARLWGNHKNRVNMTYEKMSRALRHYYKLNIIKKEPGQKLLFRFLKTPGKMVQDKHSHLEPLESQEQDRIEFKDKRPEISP
# In short: as §1
# ELF5 = biological target: T11, ELF5 (Homo sapiens, UniProt Q9UKW6-2 1-255); settings: protein: recombinant; tags: N-terminal GST; dsDNA, one strand shown
# T11 sequence: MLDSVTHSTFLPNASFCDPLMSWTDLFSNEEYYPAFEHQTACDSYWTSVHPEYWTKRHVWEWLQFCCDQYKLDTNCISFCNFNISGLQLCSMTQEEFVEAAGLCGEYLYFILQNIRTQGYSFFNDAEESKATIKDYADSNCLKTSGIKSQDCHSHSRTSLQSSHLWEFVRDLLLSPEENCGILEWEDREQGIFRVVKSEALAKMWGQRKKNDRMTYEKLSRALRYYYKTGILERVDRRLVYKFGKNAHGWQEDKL
# In short: as §1
# ETV3 = biological target: T12, ETV3 (Homo sapiens, UniProt P41162-2 1-143); settings: protein: recombinant; tags: N-terminal GST; dsDNA, one strand shown
# T12 sequence: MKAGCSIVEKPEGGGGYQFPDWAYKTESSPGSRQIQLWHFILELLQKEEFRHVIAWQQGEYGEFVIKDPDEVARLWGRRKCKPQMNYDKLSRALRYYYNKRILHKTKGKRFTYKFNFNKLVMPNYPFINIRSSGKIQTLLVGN
# In short: as §1
# ETV6 = ETV6 (Homo sapiens, UniProt P41212 1-452); settings: protein: recombinant; tags: N-terminal GST; dsDNA, one strand shown
# In short: as §1
# Sequence of ETV1 (P50549 whole entry): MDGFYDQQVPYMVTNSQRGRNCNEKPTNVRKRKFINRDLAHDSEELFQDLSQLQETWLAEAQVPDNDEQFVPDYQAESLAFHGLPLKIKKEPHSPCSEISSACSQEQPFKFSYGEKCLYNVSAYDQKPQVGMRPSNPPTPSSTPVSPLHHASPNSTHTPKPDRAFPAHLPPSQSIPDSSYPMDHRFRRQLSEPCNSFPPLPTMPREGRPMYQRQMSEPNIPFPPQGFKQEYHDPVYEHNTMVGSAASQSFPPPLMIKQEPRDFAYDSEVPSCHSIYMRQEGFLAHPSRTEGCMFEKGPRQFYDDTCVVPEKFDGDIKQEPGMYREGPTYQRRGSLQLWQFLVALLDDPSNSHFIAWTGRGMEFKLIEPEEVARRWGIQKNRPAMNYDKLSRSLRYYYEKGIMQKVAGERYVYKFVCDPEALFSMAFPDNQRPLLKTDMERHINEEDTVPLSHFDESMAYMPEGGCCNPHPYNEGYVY
# Sequence of HSF1 (Q00613 whole entry): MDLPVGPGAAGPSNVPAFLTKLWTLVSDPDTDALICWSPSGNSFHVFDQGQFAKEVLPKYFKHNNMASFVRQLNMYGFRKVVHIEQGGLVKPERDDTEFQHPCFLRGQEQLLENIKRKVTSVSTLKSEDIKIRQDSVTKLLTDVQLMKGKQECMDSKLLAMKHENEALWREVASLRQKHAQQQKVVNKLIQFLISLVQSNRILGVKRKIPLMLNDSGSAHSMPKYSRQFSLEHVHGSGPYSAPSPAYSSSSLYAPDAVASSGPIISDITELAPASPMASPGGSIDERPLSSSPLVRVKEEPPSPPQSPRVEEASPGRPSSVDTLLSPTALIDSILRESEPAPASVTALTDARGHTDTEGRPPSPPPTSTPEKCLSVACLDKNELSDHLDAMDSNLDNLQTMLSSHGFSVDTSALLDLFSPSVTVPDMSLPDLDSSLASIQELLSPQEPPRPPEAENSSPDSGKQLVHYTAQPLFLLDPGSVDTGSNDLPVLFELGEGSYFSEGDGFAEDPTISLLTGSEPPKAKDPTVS
# Sequence of ETV6 (P41212 whole entry): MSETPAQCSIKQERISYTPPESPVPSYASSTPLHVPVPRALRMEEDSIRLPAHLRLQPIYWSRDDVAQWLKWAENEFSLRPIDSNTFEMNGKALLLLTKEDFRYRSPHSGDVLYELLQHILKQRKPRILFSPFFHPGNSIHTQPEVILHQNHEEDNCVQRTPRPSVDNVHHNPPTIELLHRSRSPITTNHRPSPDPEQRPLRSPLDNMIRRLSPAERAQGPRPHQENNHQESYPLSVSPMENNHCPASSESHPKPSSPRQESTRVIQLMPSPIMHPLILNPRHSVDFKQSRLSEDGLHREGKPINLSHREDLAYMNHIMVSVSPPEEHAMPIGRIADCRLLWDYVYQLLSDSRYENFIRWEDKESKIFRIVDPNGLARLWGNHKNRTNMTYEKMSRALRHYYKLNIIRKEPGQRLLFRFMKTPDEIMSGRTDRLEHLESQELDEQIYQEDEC
# Sequence of ETV5 (P41161 whole entry): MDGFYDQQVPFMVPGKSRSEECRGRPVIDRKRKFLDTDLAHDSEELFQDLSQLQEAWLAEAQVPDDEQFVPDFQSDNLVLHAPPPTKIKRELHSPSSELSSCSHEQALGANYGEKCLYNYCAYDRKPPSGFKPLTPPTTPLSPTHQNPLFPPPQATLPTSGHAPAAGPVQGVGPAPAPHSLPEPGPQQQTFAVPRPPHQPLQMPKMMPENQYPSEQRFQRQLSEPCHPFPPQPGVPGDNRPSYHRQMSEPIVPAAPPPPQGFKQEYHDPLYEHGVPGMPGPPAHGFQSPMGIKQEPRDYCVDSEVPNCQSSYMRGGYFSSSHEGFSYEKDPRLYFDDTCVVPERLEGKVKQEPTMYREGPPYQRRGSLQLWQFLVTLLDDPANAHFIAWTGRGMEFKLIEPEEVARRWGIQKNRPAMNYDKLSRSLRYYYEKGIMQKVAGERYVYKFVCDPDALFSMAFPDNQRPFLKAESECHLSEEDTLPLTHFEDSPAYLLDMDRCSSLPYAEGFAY
# Sequence of ELF4 (Q99607 whole entry): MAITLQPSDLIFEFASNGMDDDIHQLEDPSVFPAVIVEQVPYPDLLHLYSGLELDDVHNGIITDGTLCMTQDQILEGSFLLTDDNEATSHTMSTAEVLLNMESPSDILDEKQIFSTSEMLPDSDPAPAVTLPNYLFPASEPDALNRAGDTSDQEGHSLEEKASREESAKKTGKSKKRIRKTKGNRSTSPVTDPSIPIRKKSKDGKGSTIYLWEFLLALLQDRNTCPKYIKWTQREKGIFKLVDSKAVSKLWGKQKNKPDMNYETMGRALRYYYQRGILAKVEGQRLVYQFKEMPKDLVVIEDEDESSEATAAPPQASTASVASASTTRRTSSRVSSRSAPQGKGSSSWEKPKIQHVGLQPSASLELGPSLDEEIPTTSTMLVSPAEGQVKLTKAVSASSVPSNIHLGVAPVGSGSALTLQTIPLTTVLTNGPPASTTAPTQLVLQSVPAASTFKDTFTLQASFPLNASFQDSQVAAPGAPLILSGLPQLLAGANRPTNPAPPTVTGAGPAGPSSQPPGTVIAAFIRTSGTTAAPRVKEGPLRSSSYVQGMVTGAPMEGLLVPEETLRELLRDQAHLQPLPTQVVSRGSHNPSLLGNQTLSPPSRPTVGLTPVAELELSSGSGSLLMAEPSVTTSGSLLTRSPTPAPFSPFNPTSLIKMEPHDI
# Sequence of CRX (O43186 whole entry): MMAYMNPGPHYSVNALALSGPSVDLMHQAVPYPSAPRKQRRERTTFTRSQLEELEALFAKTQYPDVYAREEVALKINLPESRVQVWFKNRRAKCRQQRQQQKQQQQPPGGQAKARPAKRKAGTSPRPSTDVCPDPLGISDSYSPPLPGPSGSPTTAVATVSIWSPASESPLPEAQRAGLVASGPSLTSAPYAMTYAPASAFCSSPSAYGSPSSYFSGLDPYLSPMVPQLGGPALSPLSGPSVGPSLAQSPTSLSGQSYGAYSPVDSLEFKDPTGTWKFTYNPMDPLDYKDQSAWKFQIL
sequence,measurement,setting,value
ACGCTA,binding signal,FEV,"1.13 fold enrichment (6-mer frequency, TF over GST control)"
same,binding signal,ETV5,"1.17 fold enrichment (6-mer frequency, TF over GST control)"
same,binding signal,HSF1,"1.12 fold enrichment (6-mer frequency, TF over GST control)"
same,binding signal,SPIC,"1.09 fold enrichment (6-mer frequency, TF over GST control)"
same,binding signal,ELF4,"1.25 fold enrichment (6-mer frequency, TF over GST control)"
same,binding signal,ELK4,"1.06 fold enrichment (6-mer frequency, TF over GST control)"
same,binding signal,ETV2,"1.28 fold enrichment (6-mer frequency, TF over GST control)"
same,binding signal,ELF3,"1.17 fold enrichment (6-mer frequency, TF over GST control)"
same,binding signal,CRX,"1.18 fold enrichment (6-mer frequency, TF over GST control)"
same,binding signal,ETV1,"1.09 fold enrichment (6-mer frequency, TF over GST control)"
same,binding signal,ERF,"1.2 fold enrichment (6-mer frequency, TF over GST control)"
same,binding signal,ETV3L,"1.12 fold enrichment (6-mer frequency, TF over GST control)"
same,binding signal,ETS2,"1.01 fold enrichment (6-mer frequency, TF over GST control)"
same,binding signal,SPDEF,"1.15 fold enrichment (6-mer frequency, TF over GST control)"
same,binding signal,ETV7,"1.17 fold enrichment (6-mer frequency, TF over GST control)"
same,binding signal,ELF5,"1.12 fold enrichment (6-mer frequency, TF over GST control)"
same,binding signal,ETV3,"1.21 fold enrichment (6-mer frequency, TF over GST control)"
same,binding signal,ETV6,"1.08 fold enrichment (6-mer frequency, TF over GST control)"

# From paper PMC7862700, “An all-to-all approach to the identification of sequence-specific readers for epigenetic DNA modifications on cytosine”
